Out of some 290,000 compounds screened, about 2,300 (0.79%) were called active. What follows is part of a selection rich in actives, with near analogues and random picks from the rest. Unmarked numbers belong to inactive results. Cut-off read from the data, not from the text of the source: active = inhibition above about 22%; inactive = the rest.

This experiment can be described thus: IEC-6 cell viability reduction – luminescence, cytotoxicity control for KLF5 inhibitor project, primary screen (AID 1825).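 Note: 0% = plate median of test compound wells and 100% = cytotoxic reference compound wells.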 Particulars: IEC-6 cytotoxicity, at 5 µM, stronger effect = higher value.
Regarding `N#CCc1ccc(NC(=O)c2ccccc2C(=O)Nc2ccc(CC#N)cc2)cc1`, the inhibition was -5.3%.

For the compound `Cc1cnc(NC(=O)c2ccc(Cl)nc2)s1`, the inhibition was -6.8%.

Regarding `Cc1cc(C)n(-c2nc(C(F)(F)F)nc3ccccc23)n1`, the inhibition was 5.6%.

As for `COc1cc2c(cc1OC)C(c1ccncc1)CC(=O)N2` (stereo not drawn), the inhibition was 1%.

On to `Cc1cc(C)n2nc(SCC(N)=O)nc2n1`, for which the inhibition was 4.6%.

Turning to `COc1ccc(Cl)cc1NC(=O)CN(C)Cc1ccc(OC)c(OC)c1`, the inhibition is 5.1%.

With `COc1ccccc1Oc1ccc(N2CC(C(=O)OCC(=O)c3ccc(F)cc3)CC2=O)cc1` (stereo not drawn), the inhibition is -7.2%.

Consider `COc1ccccc1N1CCN(S(=O)(=O)c2ccc3c(c2)NC(=O)CS3)CC1`, for which the inhibition was 2.9%.

For the compound `CN(NC(=O)c1ccccc1F)c1nc(C(F)(F)F)nc2ccccc12`, the inhibition is 83.3% (active).

On to `C=CCC1(CC=C)CCCN1C(=O)c1cc(COc2ccc(-n3cncn3)cc2)on1`, for which the inhibition was 22.6% (active).

Take `O=C(CN1CCN(Cc2ccccc2)CC1)Nc1ccc(F)c(F)c1`: the inhibition was 6.7%.

With `COc1ccc(-c2cn(-c3ccc(OC)cc3)c(=S)[nH]2)cc1`, the inhibition is -3.2%.

Consider `COC(=O)c1sccc1NS(=O)(=O)c1ccc(F)cc1F`, for which the inhibition was 1%.

With `COc1ccccc1CCNC(=O)c1c(C)nn(CC(C)C)c1Cl`, the inhibition is -4.6%.

Take `COc1cccc(NC(=O)CN(C)C(=O)c2ccccc2CCc2ccccc2)c1`: the inhibition is -3.1%.

Regarding `CC(C)c1ccc(Cc2nnc(NCCCO)[nH]c2=O)cc1`, the inhibition was 3.6%.

Turning to `O=C(NCCOc1cccnc1)c1ccc(OC2CCN(Cc3ccccn3)CC2)cc1`, the inhibition was 99.8% (active).

Consider `O=C(/C=C/Sc1ncn[nH]1)c1ccc(Cl)cc1`, for which the inhibition was 96.3% (active).

On to `COc1ccc(/C=C(\C#N)c2c[nH]c3ccccc23)cc1`, for which the inhibition is 86.1% (active).

For `CCc1nn(CCCC(=O)Nc2ccc(C)cc2C)c(=O)c2cc3occc3n12`, the inhibition was -4.9%.

For the compound `CC(C)OCCCNc1ncnc2c1[nH]c1ccc(F)cc12`, the inhibition was 31.5% (active).

Regarding `O=C(NCCCn1ccnc1)c1cc(Br)c(Br)s1`, the inhibition was -4.3%.

As to `CCn1ccnc1CN(C)C(=O)c1cc(COc2ccc(-n3cncn3)cc2)on1`, the inhibition is -7.1%.

`CSc1ncccc1C(=O)Nc1ccc(C)cn1`: the inhibition is 4.3%.

`C/C(=N\NC(=O)Cc1ccc(Cl)cc1)c1ccccn1`: the inhibition was -2.8%.

Regarding `O=C(O)CN1CCN(C(c2ccccc2)c2ccccc2)CC1`, the inhibition is -7.1%.

`O=C(COC(=O)c1cccs1)Nc1ccccc1Cl`: the inhibition is -3.8%.

In the case of `COc1cccc2sc(N(CCCN(C)C)C(=O)CCS(=O)(=O)c3ccccc3)nc12`, the inhibition was 50% (active).

For the compound `Cc1nc(Nc2ccccc2F)c2nnn(Cc3ccccc3Cl)c2n1`, the inhibition is -5.6%.

Consider `CCc1ccccc1NC(=S)Nc1cc(OC)c(NC(=O)C(C)C)cc1OC`, for which the inhibition was -1.1%.

As to `COc1ccc(CN2CCC(n3nccc3NC(=O)CCCc3ccccc3)CC2)cc1C`, the inhibition is 2.8%.

Take `O=C1NC(Nc2nc3ccccc3s2)(C(F)(F)F)C(=O)N1C1CCCCC1` (stereo not drawn): the inhibition is 28.2% (active).

In the case of `Cc1ccc(-c2csc(NC3OC(=O)c4ccccc43)n2)cc1` (stereo not drawn), the inhibition is 34.7% (active).

Regarding `Cc1ccc(S(=O)(=O)N(C)C2(C)CCS(=O)(=O)C2)cc1` (stereo not drawn), the inhibition is -8.7%.

Consider `CN(CC(=O)O)S(=O)(=O)c1ccc2oc3ccccc3c2c1`, for which the inhibition was -1.3%.

With `Cc1ccc(-n2ncc3c2CC(C)(C)CC3NC(=O)Cc2c(C)noc2C)cc1` (stereo not drawn), the inhibition was 4%.

With `CCCCNc1nc2c(c(=O)n(C)c(=O)n2C)n1Cc1cccc(OC)c1`, the inhibition was 25.1% (active).

For `O=C(CN1C(=O)C2C3C=CC(C3)C2C1=O)NCCc1ccccc1Cl` (stereo not drawn), the inhibition was -1.9%.

With `Cc1ccc(Oc2nc(-c3ccccn3)nc3ccccc23)cc1`, the inhibition was 8.9%.

On to `O=C(CNC(=O)c1ccc(Br)o1)Nc1ccccc1`, for which the inhibition was -1.9%.

As to `COCCNc1ncnc2c1nc1n2CCCC1`, the inhibition is 2.4%.

`CCOC(=O)c1[nH]c2c(c1-c1ccccc1)C(=O)CC(c1ccc(Cl)cc1)C2` (stereo not drawn): the inhibition was 2%.

For the compound `CCCC(=O)Nc1nc2ccc(NC(=O)c3cccnc3)cc2s1`, the inhibition is 30.2% (active).

As to `Cc1ccc(N2CC(C(=O)NCCS(=O)(=O)N3CCN(c4ccccc4)CC3)CC2=O)cc1` (stereo not drawn), the inhibition was -4.2%.

Consider `COc1cccc(N2C(=O)CN(Cc3ccccc3)C2=S)c1`, for which the inhibition was 9.4%.

Consider `COC(=O)COc1ccc2c(=O)c(Oc3ccccc3Br)coc2c1`, for which the inhibition was 5.7%.

Regarding `COc1ccccc1/C=C/C(=O)NC1CC2CCC1C2` (stereo not drawn), the inhibition is 4.4%.

In the case of `Cc1ccc(C2CC(=O)NC(SCC(=O)OCc3ccccc3)=C2C#N)o1` (stereo not drawn), the inhibition was -14.2%.

As for `CC(C)(C)NS(=O)(=O)c1ccc(NC(=O)C2CCCO2)cc1` (stereo not drawn), the inhibition is -5%.

`Cc1cc2c(cc1S(=O)(=O)CCC(=O)NCc1ccccc1)OCC(=O)N2`: the inhibition is 11%.

For `Cc1cc(C)n2nc(CNS(=O)(=O)c3c(F)c(F)c(F)c(F)c3F)nc2n1`, the inhibition was 31.5% (active).

With `O=C(N=C1SC2CS(=O)(=O)CC2N1c1cc(Cl)ccc1Cl)C1CC1` (stereo not drawn), the inhibition was -6.4%.

Turning to `Cc1ccc(/C=N/NC(=O)COc2ccccc2-c2ccccc2)cc1`, the inhibition is 85.6% (active).

As to `CC(NC(=O)Cn1cc(C(F)(F)F)cc(Cl)c1=O)c1ccccc1` (stereo not drawn), the inhibition was 4.4%.

Turning to `Cc1oc2cc3oc(=O)ccc3cc2c1C`, the inhibition was 3.1%.

With `COc1ccc(CCNc2nc(-c3cccc(NC(C)=O)c3)cs2)cc1OC`, the inhibition was 2.3%.

For the compound `Cc1ccc(-c2cc(=O)c3ccc(Cl)cc3[nH]2)cc1`, the inhibition was 0.6%.

Consider `Cc1nc2nc(C)c(NS(=O)(=O)c3ccc(C(C)(C)C)cc3)c(=O)n2[nH]1`, for which the inhibition is 1.1%.

In the case of `Cc1cccc2sc(N(CCCN(C)C)C(=O)CCS(=O)(=O)c3ccccc3)nc12`, the inhibition was 11.3%.

Turning to `NC(=O)c1oc2ccccc2c1NC(=O)CS(=O)(=O)c1ccccc1`, the inhibition was 6.1%.

For the compound `O=C(OCc1ccc(-c2ccccc2)cc1)c1cccc(O)c1`, the inhibition was -3.8%.

`Cc1nc2ccccc2n1CC(O)c1ccccc1` (stereo not drawn): the inhibition is 0%.

For the compound `CCN1/C(=C/c2ccc3ccc(C)cc3[n+]2CC)Sc2ccccc21`, the inhibition was 33.6% (active).

As to `CC(C)[C@@H]1COC(c2cccc(C3=N[C@H](C(C)C)CO3)c2)=N1`, the inhibition is 2.1%.

`Cc1cnc(NC(=O)c2ccccn2)s1`: the inhibition was 8.9%.

Regarding `COc1ccccc1-c1nnc(NC(=O)c2cccc(N3C(=O)CCC3=O)c2)o1`, the inhibition is -5.8%.

For `Cc1ccc(C(=O)/C=C/c2c(C)nn(-c3ccccc3)c2Cl)cc1`, the inhibition was 7.3%.

As for `CCOc1c(Nc2cccc(Cl)c2)c(=O)c1=O`, the inhibition is 23.4% (active).

With `COc1cc(OC)cc(C(=O)N[C@H](C(=O)Nc2nc3ccccc3[nH]2)C(C)C)c1`, the inhibition is 18.7%.

Regarding `Cc1cccc(NC(=S)NC(=O)c2ccc(Br)o2)c1`, the inhibition is 1.6%.

As to `CC(=O)N(c1ccc2oc(=O)sc2c1)S(=O)(=O)c1ccc(C)cc1`, the inhibition is -2.8%.

Regarding `CCOc1ccc(NC(=O)CC(Cc2ccc(Cl)cc2)C(=O)O)cc1` (stereo not drawn), the inhibition was 5.3%.

Regarding `CC(C)OC(=O)CN1C(=O)c2ccccc2C1=O`, the inhibition is 1.2%.

Regarding `COc1ccc(N2CCN(C(=O)[C@@H](NC(=O)c3cc(OC)cc(OC)c3)C(C)C)CC2)cc1`, the inhibition was -4.9%.

Consider `O=C1c2ccccc2C(=O)N1c1cccc2ccccc12`, for which the inhibition was -0.4%.

Take `COc1ccc(/C=N/N(C)C2=NS(=O)(=O)c3ccccc32)cc1OC`: the inhibition was -2.2%.

As to `CCOC(=O)CNc1nc(Cl)nc(Nc2ccc(OC)cc2OC)n1`, the inhibition is 6.5%.

On to `Cc1cc(C(=O)CCl)c(C)n1CC1COc2ccccc2O1` (stereo not drawn), for which the inhibition is -0.4%.

As to `COc1cccc(C(O)c2nc3ccccc3n2C)c1` (stereo not drawn), the inhibition was -1%.

With `CCOC(=O)c1ccc(NC(=O)c2cccnc2)cc1`, the inhibition is -6.9%.

For `CC1(C)C(C=C(Cl)Cl)C1C(=O)N(Cc1ccc(Cl)cc1)C1CCS(=O)(=O)C1` (stereo not drawn), the inhibition was -12.5%.

In the case of `Cc1ccc(NS(=O)(=O)c2ccc(C)c(NC(=O)COc3ccc4ccccc4c3)c2)c(C)c1`, the inhibition is -2%.

Take `CC(C)NC(=S)N1CCN(C(c2ccccc2)c2ccccc2)CC1`: the inhibition was -1.6%.

With `Cc1nn2c(NCCN(C)C)c3c(nc2c1-c1ccccc1)CCC3`, the inhibition was 25% (active).

As for `Cc1ccc(Nc2nc(N3CCOCC3)nc(N3CCOCC3)n2)cc1Cl`, the inhibition is 68.1% (active).

Turning to `COc1ccccc1-c1nnc(NC(=O)c2ccc3ncsc3c2)o1`, the inhibition was 22.8% (active).

Take `COc1cccc(-c2cc(C(=O)N3CCN(c4ccccc4OC)CC3)no2)c1`: the inhibition is 12.1%.

Regarding `COc1cc(OC)nc(S(C)(=O)=O)n1`, the inhibition is 6.6%.

In the case of `COc1ccccc1N(CC(=O)N/N=C(\C)c1ccccc1O)S(=O)(=O)c1ccc(C)cc1`, the inhibition was 33.8% (active).

For `O=C(Nc1nnc(S(=O)(=O)N2CCOCC2)s1)c1cccc(Br)c1`, the inhibition was 0.3%.

Turning to `CCOC(=O)c1c(C)[nH]c(C)c1S(=O)(=O)N(C)CC(=O)Nc1ccccc1C`, the inhibition is -0.8%.

For the compound `COc1cc2c(cc1OC)CN(C(=O)c1cc(=O)c3ccccc3o1)CC2`, the inhibition was 18.2%.

In the case of `CSc1nc2ccc(NC(=O)c3c(F)cccc3F)cc2s1`, the inhibition was 8.5%.

Turning to `CC(C)c1cc(C(=O)O)n[nH]1`, the inhibition was 1.7%.

As to `COc1ccccc1N1CCN(C(=O)c2cc(=O)c3cc(C)cc(C)c3o2)CC1`, the inhibition was 93.6% (active).

Take `Cn1c(=O)oc2cc(S(=O)(=O)NCCC(=O)NCc3ccccc3Cl)ccc21`: the inhibition was 0.7%.

`Cc1ccc(S(=O)(=O)CC(=O)Nc2nnc(C)s2)cc1`: the inhibition was -1.2%.

`Cn1c(=O)c2c(nc(NCCc3ccccc3)n2Cc2ccccc2)n(C)c1=O`: the inhibition was -1.8%.

Source of the values: PubChem BioAssay AID1825 (The Scripps Research Institute Molecular Screening Center, 2009).
